Compound activity (PubChem)
SMN2 splice up = SMN2 splice variant enhancement. HEK293 SMN2-luciferase splicing reporter, luminescence, 30-36 h. Potency, µM (highest dose often 46.1 µM), inactives show at the top dose activity change, positive = activation, hits mostly activators. hit rate 2.8% among 210,000; further: % of control where 0% means no effect; nearly all actives have a fitted effect of over 55% in size
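HEK293 cells carry an SMN2 minigene-luciferase reporter in which exon 7 inclusion puts luciferase in frame. Cells were seeded at 2000 cells/well, attached for 10-12 hours, then exposed to compounds for 30-36 hours at 37C before ONE-Glo luminescence.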
ELG1 repair inh = ELG1-dependent DNA repair inhibition; HEK293T ELG1-luciferase reporter, luminescence, 16 h; DNA damage induced by 5-fluorouridine; Potency, µM (top dose mostly 46.1 µM), without a hit: top-dose activity change, negative = inhibition, hits mostly inhibitors; hit rate 2.3% among 330,000; AID 504467; further: on the % scale 0 is the no-effect control and ±100 the full control effect; nearly all actives have a fitted effect of over 55% in size
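Cells (2,000 per well) received 5-fluorouridine plus test compound or DMSO and were incubated 16 hr at 37 °C, 5% CO2. Luciferase activity was read by luminescence 30 min after ONE-Glo addition; signal suppression marked inhibition of damage-induced ELG1 function.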
ELG1 genotox = induces genotoxicity in HEK293T cells with luciferase-tagged ELG1. HEK293T ELG1-luciferase reporter, luminescence, 16 h. Potency, µM (titrated, usually from 46 µM), inactives show at the top dose activity change, positive = activation, hits mostly activators. hit rate 1.3% among 330,000; further: % of control where 0% means no effect; nearly all actives have a fitted effect of over 60% in size
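Luminescence read-out: rising ELG1-luciferase signal, reflecting elevated ELG1 protein under genetic stress, flags genotoxic compounds. Cells were treated for 16 hr at 37 °C before ONE-Glo detection.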
Rab9 promoter act = Rab9 promoter activation; Huh7 Rab9 promoter-luciferase reporter, luminescence, 24 h; Potency, µM (doses to about 9.22 µM), without a hit: top-dose activation, negative = inhibition, actives largely listed as activators; hit rate 2.8% among 320,000; further: % of control where 0% means no effect; nearly all actives have a fitted effect of over 60% in size
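Luminescence from Amplite-detected luciferase (10 minutes, ambient) reports Rab9 promoter activation. Before that, stable Rab9-luciferase Huh7 cells (1500/well, reduced-serum OP-MEM I plus 10% FBS) were exposed to compound for 24 hours at 37C.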
FLuc counter = inhibits or activates purified firefly luciferase, miR-21 counter-screen; purified FLuc, Km substrates, luminescence inhibition; P08659; hit rate 6.9% among 360,000; Potency, µM (titrated, usually from 57.5 µM), without a hit: at the top dose activity change, negative = inhibition, most hits filed as inhibitors;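 further: plate controls were vehicle for no effect and reference inhibitor for full effect; nearly all actives have a fitted effect of over 55% in size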
Target sequence (P08659 whole entry, looked up): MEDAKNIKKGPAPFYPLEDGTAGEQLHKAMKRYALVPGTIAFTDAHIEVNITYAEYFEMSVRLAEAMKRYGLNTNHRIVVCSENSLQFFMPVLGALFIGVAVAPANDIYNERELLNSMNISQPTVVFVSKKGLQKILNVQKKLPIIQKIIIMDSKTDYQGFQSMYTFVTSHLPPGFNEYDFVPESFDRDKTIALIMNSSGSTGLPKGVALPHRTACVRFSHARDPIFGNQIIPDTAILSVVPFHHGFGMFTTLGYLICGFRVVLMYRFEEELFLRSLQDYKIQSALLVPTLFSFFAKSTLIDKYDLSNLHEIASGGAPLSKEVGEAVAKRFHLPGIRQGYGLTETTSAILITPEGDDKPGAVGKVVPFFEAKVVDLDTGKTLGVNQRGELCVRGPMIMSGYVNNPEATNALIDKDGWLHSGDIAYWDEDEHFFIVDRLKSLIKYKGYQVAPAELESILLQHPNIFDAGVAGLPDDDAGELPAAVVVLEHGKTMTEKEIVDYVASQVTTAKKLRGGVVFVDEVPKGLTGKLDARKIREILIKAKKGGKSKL
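Biochemical qHTS of compounds, final roughly 60 µM downward over six points, against 10 nM purified firefly luciferase using Km concentrations of substrates (10 uM D-luciferin, 10 uM ATP) in Tris acetate pH 7.5 buffer; luminescence output.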
NPC1 prom act = activates the NPC1 promoter. hit rate 2.4% among 320,000. Huh7 NPC1 promoter luciferase reporter, 24 h. Potency, µM (series often up to 9.22 µM), inactives show at the top dose activation, usual class: activators. AID 485313; further: % of control where 0% means no effect; nearly all actives have a fitted effect of over 60% in size
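Cells: Huh7 expressing luciferase under the NPC1 promoter, 1500/well. Seeded 2 h, compound added, incubated 24 h at 37 °C. Luciferase reagent, 10 min ambient, then luminescence.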
* hit, by the source's call; u = inconclusive; x = no result shown; [ ] = remark or other dose. An excerpt weighted towards active compounds, which were near 9.2% of everything screened. The call rests on the fitted dose curve; in most records, active means well fitted curve in the direction sought with a large enough effect; inconclusive means small, poorly fitted or top-dose-only effect, or another doubt; inactive means no such curve, though single readings can be large; an effect the other way counts as inactive or inconclusive. Potency means the concentration at half of the fitted maximal effect.

SMILES	SMN2 splice up	ELG1 repair inh	ELG1 genotox	Rab9 promoter act	FLuc counter	NPC1 prom act
CC(=O)N(Cc1cccnc1)c1nc2c(C)c(C)ccc2s1	x	x	x	x	-13%	x
Cc1c(C(=O)Nc2cc(S(=O)(=O)N3CCOCC3)ccc2N2CCOCC2)oc2ccccc12	-8%	16µM*	-15%	0%	-1%	-15%
CCc1nc(C)cn1S(=O)(=O)c1ccc(Cl)c(Cl)c1OC	-76%	x	x	x	-2%	x
Cc1ccc(NC(=O)c2ccc(CSc3nnc(-c4ccncc4)n3C)cc2)cc1	27%	14%	18%	29%	1.9µM*	17%
Cc1occc1-c1nnc(SCc2cc(=O)n3cc(Br)ccc3n2)n1C	-2%	-6%	-3%	-1%	1%	-6%
CC/C(=N/Nc1ccccc1)c1cnnc(-c2ccccc2)n1	9%	26%	u	-8%	0%	-8%
COc1cccc(C(=O)N2CCC(n3nccc3NC(=O)CCOc3ccccc3)CC2)c1	x	19%	0%[9.26 µM]	0%	-2%	-2%
COc1ccc(-c2ccc(-c3nnn(CC(=O)N4CCOCC4)n3)cc2)cc1	u	u	u	2.8µM*	0.38µM*	3.2µM*
O=C(Nc1ccc2c(c1)OCO2)c1ccc(Cl)nc1	28%	u	u	28%	u	26%
CCN(C(=O)c1cn(CC)c(=O)c2cc(OC)c(OC)cc12)c1ccc(C)c(C)c1	-18%	x	x	x	-3%	x
CC(=O)c1sc(NC(=O)c2cnc(Cl)c(Cl)c2)nc1C	x	u	u	-4%	u	3%
O=C(CC12CC3CC(C1)CC(CC(=O)NC1=NCCS1)(C3)C2)NC1=NCCS1	-2%	-1%	0%	1%	5%	-2%
O=C(Nc1ccc(-c2nc3cc(NC(=O)c4ccccc4F)ccc3o2)cc1)c1ccccc1F	x	x	x	x	-2%	x
CCN(CC)C(=O)CSc1nc2ccc(NC(=O)CSc3nnc(COc4ccccc4C)n3C)cc2s1	-9%	8.2µM*	-5%	-1%	u	-4%
CSc1nc2sc3c(c2c(=S)[nH]1)CC(C)(C)OC3	x	-9%	-2%	17%	19µM*	2%
COc1ccc(-c2cc3ccc(O)c(CN4CCC(C)CC4)c3oc2=O)cc1	x	x	x	x	-4%	x
Cc1cc(F)ccc1S(=O)(=O)N1CCCOC1CNC(=O)C(=O)NCCc1c[nH]c2ccccc12 (stereo not drawn)	-20%	18µM*	-10%	-2%	0%	1%
CC(=O)Nc1cc(C(=O)NCc2ccccc2)ccc1Sc1ccc(C)cc1	x	x	x	x	-10%	x
CCOC(=O)CCc1c(C)c2ccc(OCC(=O)N3CCOCC3)c(C)c2oc1=O	x	u	-4%	5%	-2%	6%
COc1ccccc1C(=O)COC(=O)CN1C(=O)c2ccccc2C1=O	x	2%	1%	2%	-2%	-5%
CCOc1ccc(N(Cc2cc3cc(C)ccc3[nH]c2=O)C(=O)c2cccc(Cl)c2)cc1	7%	x	x	x	4%	x
Cc1ccc(S(=O)(=O)N(C)C)cc1NC(=O)COC(=O)Cc1ccccc1F	x	1%	-1%	1%	9%	-4%
COc1ccc(-c2nc(SCC(=O)Nc3ccc4c(c3)OCCO4)c(-c3ccc(F)cc3)[nH]2)cc1OC	15%	x	x	x	6.7µM*	x
CC(=O)c1ccc(N2CCN(C(=O)/C=C/c3ccc4ccccc4n3)CC2)cc1	-76%	3%	4%	0%	u	-3%
O=C(Oc1ccc2ccccc2c1)c1cncc(Br)c1	3%	9%	4%	-1%	-15%	0%
SMILES	SMN2 splice up	ELG1 repair inh	ELG1 genotox	Rab9 promoter act	FLuc counter	NPC1 prom act
COc1ccc(Nc2cc(O)c3ncccc3c2)cc1	x	x	x	-43%	u	-40%
CCC1C/C(=C\c2cc(OC)c(OC)cc2OC)C(=O)/C(=C/c2cc(OC)c(OC)cc2OC)C1 (stereo not drawn)	x	6.5µM*	-13%	1%	2%	-5%
CC(C)c1ccc(NC(=O)C2=NNC(=O)CC2)cc1	x	u	u	3.2µM*	12µM*	2.8µM*
CCN(CC(=O)Nc1ccccc1SC)Cc1nc2ccccc2c(=O)[nH]1	x	4%	-3%	-17%	6%	0%
COc1ccc2c(C)cc(N3CCOCC3)nc2c1	13%	u	8%	24%	u	21%
C#CCn1cccc(C(=O)Nc2ccc(OC)cc2)c1=O	x	u	14%	19%[1.84 µM]	19µM*	29%
O=c1c2ccccc2nc(/C=C/c2ccc([N+](=O)[O-])o2)n1CCCO	-93%	15µM*	u	-43%	1%	-38%
CCc1c(C)nc2cc(-c3ccc(OC)c(OC)c3)nn2c1N1CCCC1	x	13µM*	-18%	-13%	u	-1%
CCC(=O)Nc1ccc(-c2nnc(SCc3ccc(C(=O)Nc4nccs4)cc3)n2CC)cc1	-7%	u	-2%	x	11µM*	3%
COCCCNC(=O)c1sc2nc(C)c(C(=O)Nc3ccc(C)cc3C)c(-c3ccc(Cl)cc3)c2c1N	-7%	x	x	x	-11%	x
CC(=O)C(C)Oc1ccc2c3c(c(=O)oc2c1)CCCC3 (stereo not drawn)	-4%	u	u	24%	15µM*	22%
O=C(Cc1cccs1)Nc1ccc(-c2nc3ccccc3[nH]2)cc1	18µM*	u	u	1.6µM*	1.5µM*	1.8µM*
CCCn1c(CCC(=O)Nc2ccccc2Cc2ccccc2)nc2cc(S(=O)(=O)N3CCOCC3)ccc21	-11%	12µM*	2%	1%	0%	0%
Cc1ccccc1NC(=O)CCC(=O)N1CCSc2ccccc21	x	x	x	x	-6%	x
COc1ccccc1-c1noc(-c2ccccc2C(=O)Nc2cccnc2)n1	24%	-13%	-5%	-3%	15µM*	-4%
CCc1cccc2c(C(=O)COC(=O)c3cnc(C)cn3)c[nH]c12	x	-2%	-1%	-5%	-3%	-1%
O=C(c1ccco1)n1nc(-c2ccco2)nc1SCc1ccccc1	8%	u	u	u	-9%	-5%
O=[N+]([O-])c1cccnc1NCCc1ccccc1	x	u	u	3.2µM*	11µM*	u
CCCOc1ccc(C2=NNC(c3cccs3)=Nc3ccc(OC)cc32)cc1	-1%	16µM*	-2%	-1%	u	0%
O=C(NNC(=O)c1cc2ccccc2o1)c1ccc(Cl)cc1	x	6%	1%	1%	2%	1%
COc1ccc(-c2ncc3ccccn23)cc1	u	u	11%	u	u	5%
COc1ccc(C(=O)Nc2cccc(C)c2)cc1	11µM*	u	u	1.3µM*	3.4µM*	1.3µM*
